Data as given in PubChem BioAssay (NCATS).
Inconclusive results are not listed. Where a call stands in place of a potency, no number is given. The source made the active and inactive calls. Unless noted, calls come from the whole dose curve.

Columns and labels:
[1] = Ebola virus entry cell assay, ratio channel
[2] = qHTS assay to identify small molecule inhibitors of chordoma cells - UCH-1 (AID 1259355; active = well fitted curve in the direction sought with a large enough effect; an effect the other way counts as inactive or inconclusive; note: nearly all actives have a fitted effect of over 55% in size); settings: UCH-1 chordoma viability, CellTiter-Glo, 48 h, combination; series mostly up to 46.1 µM
How it was run: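 800 cells/well, overnight attach; compounds pinned at 15 concs, then auranofin/camptothecin/doxorubicin/rubitecan/topotecan combo added; 48hr 37 C, 5% CO2; CellTiter-Glo, 30min RT, luminescence.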

[3] = Immunotoxin (SS1P) sensitization/mitigation study. Vehicle arm (DMEM) (AID 1159513; call rule not given here; note: potency is the fitted concentration of half-maximal effect); settings: cell viability with vehicle (DMEM); series mostly up to 46.1 µM
[4] = Immunotoxin (HA22) sensitization/mitigation study. Vehicle arm (PBS) (AID 1159510; call rule not given here; note: potency is the fitted concentration of half-maximal effect); settings: cancer cells viability with PBS vehicle (HA22 study); series mostly up to 46.1 µM
[5] = qHTS assay to identify small molecule inhibitors of chordoma cells - UCH-2 (AID 1259356; active = well fitted curve in the direction sought with a large enough effect; an effect the other way counts as inactive or inconclusive); settings: UCH-2 chordoma viability, CellTiter-Glo ATP luminescence, 48 h; series mostly up to 46.1 µM
[6] = High-throughput drug toxicity screening in the BPDCN cell line Gen2.2 (AID 1224824; call rule not given here;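 note: cells exposed to compounds for 48 h before reading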); settings: Gen2.2 BPDCN cells; at 45.8 µM (top of the series) unless noted
How it was run: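 CellTiter-Glo luminescence after 48 h compound exposure of Gen2.2 cells; percent activity set with DMSO as 100% and bortezomib (9.2 uM final) as 0%. Cells seeded at 500 per well, RPMI + 10% FBS, 37 °C.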

[7] = High-throughput drug toxicity screening in the BPDCN cell line Cal-1 (AID 1224825); settings: Cal-1 BPDCN cell viability, qHTS; at 45.8 µM (top of the series) unless noted
How it was run: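 Percent activity derived from CellTiter-Glo luminescence, scaling DMSO to 100% and 9.2 uM final bortezomib to 0%. BPDCN Cal-1 cells (500/well, RPMI plus 10% FBS) incubated with compounds 48 hours at 37C before reading.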

[8] = qHTS assay for measurement of the activity of small molecule inhibitors on Zika virus induced Caspase-3 activity in human iPSC derived neural progenitor cells (hNPCs) (AID 1224857; active = well fitted curve in the direction sought with a large enough effect; an effect the other way counts as inactive or inconclusive; note: nearly all actives have a fitted effect of over 65% in size); settings: hNPCs ZIKV-induced caspase-3/7, Caspase-Glo luminescence, 6 h; series mostly up to 45.7 µM
How it was run: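 In medium with heparin 2 ug/ml and cyclopamine 2 uM, hNPCs (350 cells/well) received compound for one hour and then Zika virus at 2 FFU/cell; caspase activity was measured by Caspase-Glo 3/7 luminescence 6 h post-infection.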

[9] = qHTS assay for measurement of the activity of small molecule inhibitors on Zika virus induced Caspase-3 activity in human astrocytoma cells (AID 1224859; active = well fitted curve in the direction sought with a large enough effect; an effect the other way counts as inactive or inconclusive); settings: SNB-19 ZIKV-induced caspase-3/7, luminescence, 6 h; series mostly up to 45.7 µM
How it was run: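 A cell-based luminescent caspase-3/7 assay used SNB-19 cells infected with ZIKV (2 FFU/cell) for 6 h following 1 h compound pretreatment.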

[10] = qHTS Screen of the MIPE 4.0 Collection Against Ewings Sarcoma (RDES) (AID 1259252; active = well fitted curve in the direction sought with a large enough effect; an effect the other way counts as inactive or inconclusive; note: potency is the fitted concentration of half-maximal effect; nearly all actives have a fitted effect of over 35% in size); settings: RD-ES Ewing sarcoma viability, CellTiter-Glo, 48 h; series mostly up to 45.8 µM
How it was run: (§1)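 After a 4 h attachment period in RPMI/5% FBS, cells were pin-dosed with test compounds; DMSO served as negative and 9.2 uM bortezomib (final) as positive control. Luminescent CellTiter-Glo signal at 48 h defined viability.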

[11] = qHTS Screen of the MIPE 4.0 Collection Against Ewings Sarcoma (TC71) (AID 1259253; active = well fitted curve in the direction sought with a large enough effect; an effect the other way counts as inactive or inconclusive; note: potency is the fitted concentration of half-maximal effect; nearly all actives have a fitted effect of over 40% in size); settings: TC71 Ewing sarcoma viability, CellTiter-Glo, 48 h; series mostly up to 45.8 µM
How it was run: as §1

[12] = qHTS Screen of the MIPE 4.0 Collection Against Ewings Sarcoma (TC32) (AID 1259256; active = well fitted curve in the direction sought with a large enough effect; an effect the other way counts as inactive or inconclusive; note: potency is the fitted concentration of half-maximal effect; nearly all actives have a fitted effect of over 45% in size); settings: TC32 Ewing sarcoma viability, CellTiter-Glo, 48 h; series mostly up to 45.8 µM
How it was run: as §1

For COc1cc([C@@H]2c3cc4c(cc3C(O[C@@H]3O[C@@H]5CO[C@@H](C)O[C@H]5[C@H](O)[C@H]3O)C3COC(=O)[C@@H]32)OCO4)cc(OC)c1OP(=O)(O)O (stereo not given in full), which AC50 [1] is on record?
The AC50 was 7.08 µM (active).

What does the source list for CCCC(C)(COC(N)=O)COC(N)=O?
outcome [1]: inactive; outcome [2]: inactive

Which outcome [1] does the source give for CO/N=C(/C(=O)N[C@@H]1C(=O)N2C(C(=O)O)=C(COC(N)=O)CS[C@H]12)c1ccco1 here?
The outcome was “inactive”.

With Cc1onc(-c2ccccc2)c1C(=O)N[C@@H]1C(=O)N2[C@@H](C(=O)O)C(C)(C)S[C@@H]12 as the compound, how does the outcome [1] read?
Its outcome is “inactive”.

Which outcome [1] does the source give for CC(C)NCC(O)c1ccc(NS(C)(=O)=O)cc1 (stereo not given) here?
Its outcome is “inactive”.

With CCN1C(=O)NC(c2ccccc2)C1=O (stereo not given) as the compound, how does the outcome [1] read?
The outcome was “inactive”.

For N#Cc1ccc(C(c2ccc(C#N)cc2)n2cncn2)cc1, which outcome [1] is on record?
The outcome was “inactive”.

And the Potency [3]?
The Potency was “inactive”.

For O=C(O)C[C@H](O)C[C@H](O)/C=C/c1c(C2CC2)nc2ccccc2c1-c1ccc(F)cc1, which outcome [1] is on record?
The outcome was “inactive”.

What does the source list for Nc1nc(Cl)nc2c1ncn2[C@H]1C[C@H](O)[C@@H](CO)O1?
outcome [1]: inactive; Potency [4]: 9.59 µM (active); Potency [3]: 48.1 µM (active)

Which Potency [3] does the source give for Cc1ccc(Nc2nccc(N(C)c3ccc4c(C)n(C)nc4c3)n2)cc1S(N)(=O)=O here?
Its Potency is 20.9 µM (active).

For C=CC1=C(C(=O)O)N2C(=O)[C@@H](NC(=O)/C(=N\O)c3csc(N)n3)[C@H]2SC1 (stereo in doubt), which outcome [1] is on record?
The outcome was “inactive”.

With NC(=O)[C@@H]1CCCN1C(=O)[C@H](Cc1cnc[nH]1)NC(=O)[C@@H]1CCC(=O)N1 as the compound, how does the outcome [1] read?
Its outcome is “inactive”.

Which results are given for Cc1nnc2n1-c1ccc(Cl)cc1C(c1ccccc1Cl)=NC2?
outcome [1]: inactive; outcome [2]: inactive; outcome [5]: inactive

For COc1ccnc(CS(=O)c2nc3cc(OC(F)F)ccc3[nH]2)c1OC (stereo not given), which outcome [1] is on record?
The outcome was “inactive”.

With CN1C[C@H](C(=O)N[C@]2(C)O[C@@]3(O)[C@@H]4CCCN4C(=O)[C@H](Cc4ccccc4)N3C2=O)C=C2c3cccc4[nH]cc(c34)C[C@H]21 as the compound, how does the outcome [1] read?
Its outcome is “inactive”.

What about the outcome [5] of the same compound?
The outcome was “inactive”.

For COc1cc(C)c(/C=C/C(C)=C/C=C/C(C)=C/C(=O)O)c(C)c1C, which outcome [1] is on record?
The outcome was “inactive”.

For CO/N=C(\C(=O)N[C@@H]1C(=O)N2C(C(=O)O)=C(COC(C)=O)CS[C@H]12)c1csc(N)n1 (stereo in doubt), which outcome [1] is on record?
The outcome was “inactive”.

With COc1ccc2c(c1)C13CCCC[C@@H]1C(C2)N(C)CC3 (stereo not given in full) as the compound, how does the outcome [1] read?
The outcome was “inactive”.

What about the outcome [2] of the same compound?
Its outcome is “inactive”.

And the outcome [5]?
The outcome was “inactive”.

For CNCCC=C1c2ccccc2CCc2ccccc21, which AC50 [1] is on record?
Its AC50 is 7.94 µM (active).

For O=P(O)(O)C(Sc1ccc(Cl)cc1)P(=O)(O)O, which outcome [1] is on record?
The outcome was “inactive”.

With C[C@](O)(CS(=O)(=O)c1ccc(F)cc1)C(=O)Nc1ccc(C#N)c(C(F)(F)F)c1 as the compound, how does the outcome [1] read?
The outcome was “inactive”.

And the cell viability, % of control (lower = more cytotoxic) [6]?
Its cell viability, % of control (lower = more cytotoxic) is 14%.

What about the viability (% of control) [7] of the same compound?
Its viability (% of control) is 5.28%.

And the outcome [8]?
Its outcome is “inactive”.

And the outcome [9]?
Its outcome is “inactive”.

What about the Potency [10] of the same compound?
Its Potency is 1.87 µM (active).

What about the Potency [11] of the same compound?
Its Potency is 3.72 µM (active).

And the Potency [12]?
Its Potency is 4.69 µM (active).

What about the outcome [2] of the same compound?
Its outcome is “inactive”.

With CCOC(=O)C1=C(COCCN)NC(C)=C(C(=O)OC)C1c1ccccc1Cl (stereo not given) as the compound, how does the outcome [1] read?
The outcome was “inactive”.

With CC(=O)NC[C@H]1CN(c2ccc(N3CCOCC3)c(F)c2)C(=O)O1 as the compound, how does the outcome [1] read?
Its outcome is “inactive”.
